# According to the supplement of paper PMC12282887:
# ± gives the standard deviation of the averaged measurements.
# Experiments:
# Test in all cases: promoter activity interaction Z-score (Lux/OD deviation from empty-vector control); higher = stronger promoter induction by the compound
# [1] = tested on: E. coli BW25113 acrABp lux reporter
# In short: (§1)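 E. coli BW25113 (wild type or marA, soxS or rob deletion) carrying low-copy luxCDABE promoter reporters grew in 40 µl LB Lennox in 384-well plates at 37°C. Each compound was tested at four 1:2 dilutions in biological duplicates. OD600 and luminescence were read every 30 min for 12 h. Areas were taken over 0–8 h (wild type) or 1–9 h (mutants), and wells below 10% of median growth area were removed. The score is the Z-transformed residual of growth-normalised luminescence fitted against the empty-vector control.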
# [2] = tested on: E. coli BW25113 marRABp lux reporter
# In short: as §1
# [3] = tested on: E. coli BW25113 micFp lux reporter
# In short: as §1
# [4] = tested on: E. coli BW25113 ompFp lux reporter
# In short: as §1
# [5] = tested on: E. coli BW25113 robp lux reporter
# In short: as §1
# [6] = tested on: E. coli BW25113 soxSp lux reporter
# In short: as §1
# [7] = tested on: E. coli BW25113 tolCp lux reporter
# In short: as §1
# [8] = 35.6 µg/ml, genetic background: wild type
# [9] = 35.6 µg/ml, genetic background: ΔmarA
# [10] = 35.6 µg/ml, genetic background: Δrob
# [11] = 35.6 µg/ml, genetic background: ΔsoxS
# [12] = 71.1 µg/ml, genetic background: wild type
# [13] = 71.1 µg/ml, genetic background: ΔmarA
# [14] = 71.1 µg/ml, genetic background: Δrob
# [15] = 71.1 µg/ml, genetic background: ΔsoxS
# [16] = 142.3 µg/ml, genetic background: wild type
# [17] = 142.3 µg/ml, genetic background: ΔmarA
# [18] = 142.3 µg/ml, genetic background: Δrob
# [19] = 142.3 µg/ml, genetic background: ΔsoxS
# [20] = 284.5 µg/ml, genetic background: wild type
# [21] = 284.5 µg/ml, genetic background: ΔmarA
# [22] = 284.5 µg/ml, genetic background: Δrob
# [23] = 284.5 µg/ml, genetic background: ΔsoxS
smiles,measurement,setting,value
CC[C@H](C)[C@H](N)C1=N[C@H](C(=O)N[C@@H](CC(C)C)C(=O)N[C@H](CCC(=O)O)C(=O)N[C@H](C(=O)N[C@H]2CCCCNC(=O)[C@H](CC(N)=O)NC(=O)[C@@H](CC(=O)O)NC(=O)[C@H](Cc3cnc[nH]3)NC(=O)[C@@H](Cc3ccccc3)NC(=O)[C@H]([C@@H](C)CC)NC(=O)[C@@H](CCCN)NC2=O)[C@@H](C)CC)CS1 [Bacitracin],promoter activity interaction Z-score,[1]; [8],0.238 ± 0.011
same,promoter activity interaction Z-score,[1]; [9],0.0967 ± 0.69
same,promoter activity interaction Z-score,[1]; [10],0.103 ± 0.11
same,promoter activity interaction Z-score,[1]; [11],-0.486 ± 0.28
same,promoter activity interaction Z-score,[1]; [12],-0.189 ± 0.25
same,promoter activity interaction Z-score,[1]; [13],-0.152 ± 0.45
same,promoter activity interaction Z-score,[1]; [14],-0.3 ± 0.21
same,promoter activity interaction Z-score,[1]; [15],-0.354 ± 0.56
same,promoter activity interaction Z-score,[1]; [16],-0.563 ± 0.27
same,promoter activity interaction Z-score,[1]; [17],0.111 ± 0.27
same,promoter activity interaction Z-score,[1]; [18],-0.64 ± 0.089
same,promoter activity interaction Z-score,[1]; [19],-0.484 ± 0.29
same,promoter activity interaction Z-score,[1]; [20],-0.416 ± 0.21
same,promoter activity interaction Z-score,[1]; [21],-0.491 ± 0.073
same,promoter activity interaction Z-score,[1]; [22],-0.296 ± 0.36
same,promoter activity interaction Z-score,[1]; [23],0.474 ± 0.51
same,promoter activity interaction Z-score,[2]; [8],0.278 ± 0.2
same,promoter activity interaction Z-score,[2]; [9],0.153 ± 0.22
same,promoter activity interaction Z-score,[2]; [10],-0.0986 ± 0.2
same,promoter activity interaction Z-score,[2]; [11],-0.193 ± 0.086
same,promoter activity interaction Z-score,[2]; [12],-0.0216 ± 0.19
same,promoter activity interaction Z-score,[2]; [13],-0.262 ± 0.16
same,promoter activity interaction Z-score,[2]; [14],-0.251 ± 0.062
same,promoter activity interaction Z-score,[2]; [15],-0.169 ± 0.029
same,promoter activity interaction Z-score,[2]; [16],-0.588 ± 0.2
same,promoter activity interaction Z-score,[2]; [17],-0.5787 ± 0.0025
same,promoter activity interaction Z-score,[2]; [18],-0.542 ± 0.048
same,promoter activity interaction Z-score,[2]; [19],-0.36 ± 0.085
same,promoter activity interaction Z-score,[2]; [20],0.158 ± 0.24
same,promoter activity interaction Z-score,[2]; [21],0.0811 ± 0.011
same,promoter activity interaction Z-score,[2]; [22],-0.159 ± 0.29
same,promoter activity interaction Z-score,[2]; [23],0.576 ± 0.23
same,promoter activity interaction Z-score,[3]; [8],-0.0989 ± 0.035
same,promoter activity interaction Z-score,[3]; [9],-0.0164 ± 0.05
same,promoter activity interaction Z-score,[3]; [10],0.0475 ± 0.15
same,promoter activity interaction Z-score,[3]; [11],-0.478 ± 0.18
same,promoter activity interaction Z-score,[3]; [12],-0.268 ± 0.032
same,promoter activity interaction Z-score,[3]; [13],-0.0396 ± 0.049
same,promoter activity interaction Z-score,[3]; [14],-0.239 ± 0.028
same,promoter activity interaction Z-score,[3]; [15],-0.278 ± 0.083
same,promoter activity interaction Z-score,[3]; [16],-0.506 ± 0.083
same,promoter activity interaction Z-score,[3]; [17],-0.139 ± 0.089
same,promoter activity interaction Z-score,[3]; [18],-0.177 ± 0.087
same,promoter activity interaction Z-score,[3]; [19],-0.0874 ± 0.23
same,promoter activity interaction Z-score,[3]; [20],0.124 ± 0.091
same,promoter activity interaction Z-score,[3]; [21],-0.167 ± 0.014
same,promoter activity interaction Z-score,[3]; [22],-0.188 ± 0.095
same,promoter activity interaction Z-score,[3]; [23],0.2 ± 0.17
same,promoter activity interaction Z-score,[4]; [8],0.637 ± 0.23
same,promoter activity interaction Z-score,[4]; [9],0.358 ± 0.11
same,promoter activity interaction Z-score,[4]; [10],0.253 ± 0.87
same,promoter activity interaction Z-score,[4]; [11],-0.738 ± 0.32
same,promoter activity interaction Z-score,[4]; [12],0.389 ± 0.42
same,promoter activity interaction Z-score,[4]; [13],0.103 ± 0.39
same,promoter activity interaction Z-score,[4]; [14],-0.153 ± 0.32
same,promoter activity interaction Z-score,[4]; [15],-0.256 ± 0.011
same,promoter activity interaction Z-score,[4]; [16],-0.463 ± 0.37
same,promoter activity interaction Z-score,[4]; [17],0.405 ± 1.2
same,promoter activity interaction Z-score,[4]; [18],-0.823 ± 0.087
same,promoter activity interaction Z-score,[4]; [19],0.0137 ± 0.45
same,promoter activity interaction Z-score,[4]; [20],1.52
same,promoter activity interaction Z-score,[4]; [21],0.962 ± 0.71
same,promoter activity interaction Z-score,[4]; [22],1.05 ± 1.1
same,promoter activity interaction Z-score,[4]; [23],1.9 ± 0.51
same,promoter activity interaction Z-score,[5]; [8],0.859 ± 0.14
same,promoter activity interaction Z-score,[5]; [9],-0.334 ± 0.088
same,promoter activity interaction Z-score,[5]; [10],0.568 ± 0.89
same,promoter activity interaction Z-score,[5]; [11],0.00456 ± 0.7
same,promoter activity interaction Z-score,[5]; [12],0.186 ± 0.99
same,promoter activity interaction Z-score,[5]; [13],0.452 ± 0.16
same,promoter activity interaction Z-score,[5]; [14],0.266 ± 0.06
same,promoter activity interaction Z-score,[5]; [15],-0.45 ± 0.04
same,promoter activity interaction Z-score,[5]; [16],-0.429 ± 0.72
same,promoter activity interaction Z-score,[5]; [17],0.326 ± 0.28
same,promoter activity interaction Z-score,[5]; [18],-0.561 ± 0.13
same,promoter activity interaction Z-score,[5]; [19],-0.919 ± 0.74
same,promoter activity interaction Z-score,[5]; [20],-0.714 ± 0.18
same,promoter activity interaction Z-score,[5]; [21],-0.548 ± 0.32
same,promoter activity interaction Z-score,[5]; [22],-0.858 ± 1
same,promoter activity interaction Z-score,[5]; [23],-0.93 ± 0.068
same,promoter activity interaction Z-score,[6]; [8],0.0222 ± 0.019
same,promoter activity interaction Z-score,[6]; [9],-0.0752 ± 0.056
same,promoter activity interaction Z-score,[6]; [10],0.145 ± 0.063
same,promoter activity interaction Z-score,[6]; [11],-0.325 ± 0.089
same,promoter activity interaction Z-score,[6]; [12],-0.173 ± 0.011
same,promoter activity interaction Z-score,[6]; [13],-0.209 ± 0.049
same,promoter activity interaction Z-score,[6]; [14],-0.232 ± 0.096
same,promoter activity interaction Z-score,[6]; [15],-0.288 ± 0.14
same,promoter activity interaction Z-score,[6]; [16],-0.325 ± 0.11
same,promoter activity interaction Z-score,[6]; [17],-0.318 ± 0.0051
same,promoter activity interaction Z-score,[6]; [18],-0.254 ± 0.028
same,promoter activity interaction Z-score,[6]; [19],-0.236 ± 0.42
same,promoter activity interaction Z-score,[6]; [20],-0.265 ± 0.017
same,promoter activity interaction Z-score,[6]; [21],-0.188 ± 0.075
same,promoter activity interaction Z-score,[6]; [22],-0.556 ± 0.091
same,promoter activity interaction Z-score,[6]; [23],0.196
same,promoter activity interaction Z-score,[7]; [8],0.175 ± 0.14
same,promoter activity interaction Z-score,[7]; [9],0.3 ± 0.76
same,promoter activity interaction Z-score,[7]; [10],-0.634 ± 0.13
same,promoter activity interaction Z-score,[7]; [11],-0.127 ± 0.13
same,promoter activity interaction Z-score,[7]; [12],-0.904 ± 0.76
same,promoter activity interaction Z-score,[7]; [13],-0.251 ± 0.39
same,promoter activity interaction Z-score,[7]; [14],-0.77 ± 0.38
same,promoter activity interaction Z-score,[7]; [15],-0.771 ± 0.63
same,promoter activity interaction Z-score,[7]; [16],-1.08 ± 0.47
same,promoter activity interaction Z-score,[7]; [17],-0.183 ± 0.34
same,promoter activity interaction Z-score,[7]; [18],-0.421 ± 0.15
same,promoter activity interaction Z-score,[7]; [19],-0.321 ± 0.69
same,promoter activity interaction Z-score,[7]; [20],-0.273 ± 0.36
same,promoter activity interaction Z-score,[7]; [21],-0.299 ± 0.51
same,promoter activity interaction Z-score,[7]; [22],-1.24 ± 0.052
same,promoter activity interaction Z-score,[7]; [23],-0.245 ± 0.87
